# Sampled rows, rich in hits. Any-hit rate of the full collection: about 2.7%.
# Peg3 promoter = inhibitors of Peg3 promoter; AID 588405; hit rate 1.7% among 360,000; HeLa PEG-Prom luciferase reporter, luminescence, overnight; inhibition, % at 20 µM;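 active = inhibition of at least 50% at 20 µM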
# Shn3 inh set2 = reduces Shn3 3'UTR luciferase signal in osteoblasts | Clone20 osteoblast Shn3 3'UTR firefly luciferase, 24 h | inhibition, % at 12.5 µM | hit rate 0.52% among 360,000 | AID 588674;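 active = mean inhibition of at least 75% with every replicate also reaching 75%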;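 also: 0% = median of neutral control wells and 100% = pilot-screen positive control compound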
# KKLEB tox = reduces viability of KKLEB cystic fibrosis airway cells | KKLEB CF airway cells viability, ATPlite luminescence, overnight; active compounds read low; cells stimulated with P. aeruginosa culture filtrate | activity change (cytotoxicity), % at 5 µM | hit rate 0.36% among 360,000 | AID 602141;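 active = corrected activity change at or below -50% at 5 µM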
# CF NFkB inh = cystic fibrosis NF-kB activation inhibition; KKLEB NF-kB-GFP reporter, PAF-induced, GFP fluorescence overnight; inhibition, % at 5 µM; hit rate 0.86% among 360,000; AID 588850;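 active = at least 50% inhibition at 5 µM, scaled per plate between neutral and stimulator controls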;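 also: PAF is a Pseudomonas aeruginosa culture filtrate used as stimulus; plate controls were PAF-stimulated DMSO wells for no effect and unstimulated DMSO wells for full effect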
# MITF TRPM1 inh = inhibitors of MITF-driven TRPM1 promoter in melanoma cells; inhibition, % at 12.5 µM; AID 488899; hit rate 0.83% among 330,000; SK-MEL-5 TRPM1 promoter luciferase, 24 h;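 active = mean inhibition across replicates of 60% or more, whatever share of single replicates reaches that level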
# HIF-2a inh = HIF-2a inhibition; 786-0 RCC cells HIF-2a reporter, luciferase luminescence, overnight; inhibition, % at 18.8 µM; hit rate 0.72% among 360,000;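 active = inhibition of the luminescence signal of 40% or more relative to plate controls, in a single-dose primary screen at 18.75 µM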
# * marks the source's active call; other numbers are inactive results; . = no result shown.
SMILES,Peg3 promoter,Shn3 inh set2,KKLEB tox,CF NFkB inh,MITF TRPM1 inh,HIF-2a inh
CCC(C)(O)c1cnc(CC(C)C)c(=O)n1O (stereo unspecified),-1,-9,1,-9,.,-6
COc1ccccc1-c1c(-c2ccc(O)cc2O)n[nH]c1C(F)(F)F,13,91*,7,-21,13,10
Cc1cc(N/N=C/c2ccc(O)cc2O)nc(-c2ccccc2O)n1,67*,20,-2,78*,6,-190
CCCCn1nnnc1C(c1ccccc1)N1CCN(c2ncccc2C(F)(F)F)CC1 (stereo unspecified),.,.,.,.,.,22
COC(=O)c1ccc2nc(C)cc(Nc3ccccc3C)c2c1,1,10,-10,-21,8,-4
O=C(Nc1ccncc1)c1cc(C2CCCCN2C(=O)CCc2ccccc2)on1 (stereo unspecified),12,-43,10,9,.,14
CC(C)N=c1scc(-c2ccco2)n1/N=C/c1ccc(O)c(O)c1,-220,94*,-14,2,-23,-172
O=C(NCC1CCCO1)c1cccc2c1C(=O)c1ccc(N3CCC(Cc4ccccc4)CC3)cc1S2(=O)=O (stereo unspecified),63*,18,10,-5,25,27
COc1ccccc1/C=C/C1(C(=O)NC2CCCC2)CC(=O)N1c1ccc(F)cc1 (stereo unspecified),40,3,-77*,80*,41,15
COC(=O)c1ccc(Cn2cnc3c(Cl)ncnc32)cc1,-1,36,4,39,0,2
CN(CCc1ccccc1)C(C(=O)c1ccc2c(c1)OCO2)c1nnnn1-c1ccccc1NC(=O)OC(C)(C)C (stereo unspecified),.,.,.,.,.,-106
CCCOc1ccc(-c2nn(-c3ccccc3)cc2/C=C2\SC(N)=NC2=O)cc1,11,-5,-3,11,11,9
Cc1ccc(C)c(NC(=O)C(Sc2ncnc3ccccc23)c2ccccc2)c1 (stereo unspecified),59*,18,-21,9,0,15
Cc1ccc(NS(=O)(=O)c2ccc(Cl)c(C(=O)Nc3ccccc3-c3nc4ccccc4[nH]3)c2)cc1C,40,18,-26,56*,32,-22
CCOC(=O)c1c(C)c(C(=O)Nc2cc(OC)ccc2OC)c(C)n1CC,57*,24,-15,13,10,-57
O=S1(=O)CCN(c2ccccc2CC(c2c[nH]c3ccccc23)c2c[nH]c3ccccc23)CC1,57*,14,15,7,11,-12
Oc1ccccc1Nc1nc(NCc2ccccc2)c2ccccc2n1,19,89*,-31,2,3,-24
C/C(=N\NC(=O)C12CCC(C)(C(=O)O1)C2(C)C)c1ccccc1O (stereo unspecified),4,41,6,28,7,-6
Cc1c(Cl)cc(-n2cnnn2)cc1[N+](=O)[O-],11,-2,3,-23,2,13
C(=Cc1c[nH]c2ccccc12)c1nccc2ccccc12,-92,-2,-55*,-249,-27,-52
S=C1NC[C@H](c2ccccc2)N1CCCCC1CCCCC1,-2,16,-10,-13,1,3
COc1cc(CNC(C)c2ccccc2)cc(Br)c1OCc1ccc(F)cc1 (stereo unspecified),59*,21,-29,40,10,16
NC(=O)c1cccc(-c2ccnc3c2CC(C(=O)Nc2ccc(Cl)cc2)O3)c1 (stereo unspecified),20,44,17,-46,.,2
COc1ccc(-n2c(C)c(C(C)=O)c3cc(OC(C)=O)ccc32)cc1,16,18,-11,83*,3,35
CCCCCc1cc(=O)oc2c(C(CCN(CC)CC)c3ccc(OC)cc3)c(OC)cc(OC)c12 (stereo unspecified),101*,-15,-8,3,81*,19
SMILES,Peg3 promoter,Shn3 inh set2,KKLEB tox,CF NFkB inh,MITF TRPM1 inh,HIF-2a inh
COc1cc(C(CCN2CCCC(C)C2)c2c(OC)cc(OC)c3c(-c4ccccc4)cc(=O)oc23)cc(OC)c1OC (stereo unspecified),87*,12,-6,3,90*,13
CCN(Cc1ccccc1)S(=O)(=O)c1ccc(C(=O)N(CCCN(C)C)c2nc3cc(C)cc(C)c3s2)cc1,100*,2,-26,40,90*,-1
CCOc1ccc(C(=O)Nc2cccc(-c3nc4cccnc4o3)c2)cc1Cl,90*,1,9,-8,-10,-17
COc1ccc(CN2C[C@@H](CO)O[C@@H](n3cnc4c(NCc5ccncc5)ncnc43)C2)cc1,-10,-14,-25,10,.,-9
O=C(NCC(c1ccco1)N1CCN(c2ccccc2)CC1)C1CCCCC1 (stereo unspecified),3,2,15,-28,.,4
CCOc1cccc(-c2cnc3cccnn23)c1,-262,-103,7,29,.,-226
CCCCCCCCN1C(=O)[C@H](CC(=O)NCc2ccc(C)o2)C[C@@]2(C(=O)OC)CCCCC=C12,.,.,.,.,.,8
NC(CCc1ccccc1)c1csc(NC(=O)NCCc2ccccc2)n1 (stereo unspecified),93*,10,-5,-24,.,-18
CN(C)CCCNc1nc2cc(-c3ccc(F)cc3)sc2c(=O)n1C,90*,15,-7,-4,.,-41
CCCNC(=O)C1(C)CCN(C(=O)c2sccc2C)C1 (stereo unspecified),9,6,2,-11,.,3
COCCNC(=O)C1CCCN(C(=O)c2ccc3sccc3c2)CC1 (stereo unspecified),-1,-18,10,15,.,6
COc1ccc(/C=C2\SC(=S)N(CCCC(=O)Nc3cccc(C(=O)O)c3)C2=O)cc1OC,20,5,0,7,10,26
CC1=C(C(=O)N(C(C)C)C(C)C)CC(CC(=O)NCC2CCCCC2)C(=O)N1Cc1ccc(C(C)(C)C)cc1 (stereo unspecified),.,.,.,.,.,-60
CC(C)=CCc1c(O)ccc2c1OC(c1ccc(O)c(O)c1)CC2=O (stereo unspecified),35,22,-3,34,71*,12
CC(C)C[C@@H](CN1CCC[C@@H]1CN1C(=S)NC[C@@H]1Cc1ccc(O)cc1)N1C[C@H](Cc2ccc(O)cc2)N(CCc2ccccc2)C1=S,78*,-15,-11,37,.,-22
Cc1ccc(-n2c(C)cc(C(=O)COc3cccnc3[N+](=O)[O-])c2C)cc1,36,43,-22,-2,43,59*
Cc1cc(C)n(-c2nc(NCCN(C)C)c3c4c(sc3n2)CCCC4)n1,103*,20,-25,27,66*,-66
